Experimental findings from the supplement of paper PMC12297408 are described below.

Where a name gives a salt, the structure may show the parent alone.

For the first experiment, the system named is Plasmodium falciparum NF54/iGP1_RE9H ulg8 stage V gametocytes. As to the kind of experiment: gametocyte viability (luciferase signal relative to DMSO control) (% of DMSO control); higher = less gametocytocidal activity, active = 50 or less. The following applies: concentration: 1 µM; exposure time: 72 h. The method, then: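 Synchronous P. falciparum NF54/iGP1_RE9H ulg8 mature stage V gametocytes (day 12) were exposed to Cayman Epigenetics Screening Library compounds at 10 µM or 1 µM for 72 h at 37 °C. Viability was read as RE9H luciferase bioluminescence, normalised to DMSO plate controls (100%); 50 µM methylene blue was the positive control.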
Turning to `CCOC(=O)Nc1cc(-c2ccc(C)c(NS(C)(=O)=O)c2)nn2c(C)nnc12` [Bromosporine], the gametocyte viability is 86.5 (inactive).

Take `Nc1ccccc1NC(=O)CCCCCC(=O)Nc1ccccc1`: the gametocyte viability was 88.7 (inactive).

Consider `Cn1cc(C(=O)Nc2ccc3c(c2)OCCO3)c2ccccc2c1=O`, for which the gametocyte viability was 82.7 (inactive).

Regarding `Clc1cc2c(NC3CCCC3)nnc(-c3ccncc3)c2cc1Cl`, the gametocyte viability is 83.9 (inactive).

Consider `COC(=O)/C=C/C(=O)N(O)CCCCNCc1ccc(COC(=O)Nc2cccc3ccccc23)cc1` [Methylstat (hydrate)], for which the gametocyte viability is 89.4 (inactive).

Regarding `CCCC(CCC)C(=O)O` [Valproic Acid (sodium salt)], the gametocyte viability was 86.9 (inactive).

On to `Cc1nn(C)cc1CN1CCC(c2ccc(C(=O)Nc3ccccc3N)cc2)CC1`, for which the gametocyte viability was 86 (inactive).

Take `CN(C)Cc1ccc(S(=O)(=O)n2ccc(/C=C/C(=O)NO)c2)cc1` [Resminostat (hydrochloride)]: the gametocyte viability is 94.8 (inactive).

In the case of `CCOC(=O)C1=CN(Cc2ccccc2)C=C(C(=O)OCC)C1c1ccccc1`, the gametocyte viability is 80.7 (inactive).

Regarding `Nc1ccccc1NC(=O)c1ccc(CNC(=O)OCc2cccnc2)cc1`, the gametocyte viability was 83.8 (inactive).

As for `CC(=O)OCC1OC(n2cnc(N)nc2=O)C(OC(C)=O)C1OC(C)=O` (stereo not given) [2',3',5'-triacetyl-5-Azacytidine], the gametocyte viability was 87.3 (inactive).

On to `O=C(NCC(=O)N1CCCC1)Nc1ccc2cnccc2c1`, for which the gametocyte viability was 91.7 (inactive).

For the molecule `O=c1oc2c(O)c(O)cc3c(=O)oc4c(O)c(O)cc1c4c23` [Ellagic Acid], the gametocyte viability was 101 (inactive).

Consider `Nc1ncn([C@@H]2O[C@H](CO)[C@@H](O)[C@H]2O)c(=O)n1` [5-Azacytidine], for which the gametocyte viability is 89 (inactive).

For the molecule `COc1cc2c(cc1-c1c(C)noc1C)ncc1[nH]c(=O)n([C@H](C)c3ccccn3)c12`, the gametocyte viability was 91.5 (inactive).

Regarding `O=C(O)c1ccnc(C(=O)O)c1` [2,4-Pyridinedicarboxylic Acid (hydrate)], the gametocyte viability was 90.8 (inactive).

As to `CCCCOc1ccc(CC(=O)NO)cc1` [Bufexamac], the gametocyte viability was 85 (inactive).

In the case of `O=c1[nH]c(=S)[nH]c(-c2ccccc2)c1Cc1c(O)ccc2ccccc12` [SIRT1/2 Inhibitor IV], the gametocyte viability is 84.7 (inactive).

Take `O=C(NC[C@H](O)CN1CCc2ccccc2C1)c1ccnc(NC2CCC2)c1`: the gametocyte viability was 80.7 (inactive).

Consider `O=C(CCCCCCC(=O)Nc1ccccc1)NO`, for which the gametocyte viability is 86.4 (inactive).

Staying with this experiment, now noted: concentration: 10 µM; exposure time: 72 h.
Turning to `CCOC(=O)Nc1cc(-c2ccc(C)c(NS(C)(=O)=O)c2)nn2c(C)nnc12` [Bromosporine], the gametocyte viability was 83.1 (inactive).

For `Nc1ccccc1NC(=O)CCCCCC(=O)Nc1ccccc1`, the gametocyte viability was 96.1 (inactive).

Take `Cn1cc(C(=O)Nc2ccc3c(c2)OCCO3)c2ccccc2c1=O`: the gametocyte viability is 79.9 (inactive).

Turning to `Clc1cc2c(NC3CCCC3)nnc(-c3ccncc3)c2cc1Cl`, the gametocyte viability was 71.7 (inactive).

Regarding `COC(=O)/C=C/C(=O)N(O)CCCCNCc1ccc(COC(=O)Nc2cccc3ccccc23)cc1` [Methylstat (hydrate)], the gametocyte viability is 32 (active).

For `CCCC(CCC)C(=O)O` [Valproic Acid (sodium salt)], the gametocyte viability is 86.4 (inactive).

Turning to `Cc1nn(C)cc1CN1CCC(c2ccc(C(=O)Nc3ccccc3N)cc2)CC1`, the gametocyte viability was 90.2 (inactive).

For the molecule `CN(C)Cc1ccc(S(=O)(=O)n2ccc(/C=C/C(=O)NO)c2)cc1` [Resminostat (hydrochloride)], the gametocyte viability was 77.8 (inactive).

As for `CCOC(=O)C1=CN(Cc2ccccc2)C=C(C(=O)OCC)C1c1ccccc1`, the gametocyte viability is 77.6 (inactive).

For `Nc1ccccc1NC(=O)c1ccc(CNC(=O)OCc2cccnc2)cc1`, the gametocyte viability was 88 (inactive).

Consider `CC(=O)OCC1OC(n2cnc(N)nc2=O)C(OC(C)=O)C1OC(C)=O` (stereo not given) [2',3',5'-triacetyl-5-Azacytidine], for which the gametocyte viability is 85.8 (inactive).

As for `O=C(NCC(=O)N1CCCC1)Nc1ccc2cnccc2c1`, the gametocyte viability is 93.4 (inactive).

Turning to `O=c1oc2c(O)c(O)cc3c(=O)oc4c(O)c(O)cc1c4c23` [Ellagic Acid], the gametocyte viability was 95.3 (inactive).

With `Nc1ncn([C@@H]2O[C@H](CO)[C@@H](O)[C@H]2O)c(=O)n1` [5-Azacytidine], the gametocyte viability is 90.8 (inactive).

Regarding `COc1cc2c(cc1-c1c(C)noc1C)ncc1[nH]c(=O)n([C@H](C)c3ccccn3)c12`, the gametocyte viability was 97.8 (inactive).

As to `O=C(O)c1ccnc(C(=O)O)c1` [2,4-Pyridinedicarboxylic Acid (hydrate)], the gametocyte viability is 90.6 (inactive).

In the case of `CCCCOc1ccc(CC(=O)NO)cc1` [Bufexamac], the gametocyte viability is 94.8 (inactive).

`O=c1[nH]c(=S)[nH]c(-c2ccccc2)c1Cc1c(O)ccc2ccccc12` [SIRT1/2 Inhibitor IV]: the gametocyte viability is 87.5 (inactive).

For the molecule `O=C(NC[C@H](O)CN1CCc2ccccc2C1)c1ccnc(NC2CCC2)c1`, the gametocyte viability was 79.5 (inactive).

For `O=C(CCCCCCC(=O)Nc1ccccc1)NO`, the gametocyte viability is 56.2 (inactive).
